The source of these data is PubChem BioAssay AID624354 (Sanford-Burnham Center for Chemical Genomics, 2012).

“And” between values parts separate entries of the source, which are not always exact repeats. Equal entries are not always repeated. Hit rate of the full screen: of about 360,000 compounds, about 3,800 (1.1%) were called active.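 Rule for the calls: active = compounds causing at least 50% loss of cell viability in the single-dose screen, relative to plate controls; inactive = the rest.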 What follows is part of a selection rich in actives, with near analogues and random picks from the rest. More than one record can exist for a structure, and the calls need not agree.

A short description of this experiment: TRAIL-exposed caspase-8 expressing cell killing – NB7+C8 cells, ATPlite luminescence, TRAIL sensitizer project, primary screen (AID 624354). The conditions noted are these: at 10 µM, stronger effect = higher value. Background: In ATP-based viability assays light output follows the ATP content of the culture.
As to `COc1ccc2sc(-c3ccc(S(C)(=O)=O)cc3)c(C#Cc3cncn3C)c2c1`, the inhibition (viability loss, TRAIL sensitization) is 54.7% (active).

Turning to `CCOc1ccc2nc(C(=O)N3CCCC(C)C3)sc2c1` (stereo not drawn), the inhibition (viability loss, TRAIL sensitization) was 31.9% (inactive).

`O=C(O)c1ccc(N/N=C/c2ccc3ncccc3c2)cc1`: the inhibition (viability loss, TRAIL sensitization) is 18.4% (inactive).

`O=C(O)c1ccc(N/N=C/c2cn(-c3ccccc3)nc2-c2cccs2)cc1`: the inhibition (viability loss, TRAIL sensitization) is 76.2% (active).

For `CCC(=O)Nc1ccc(S(=O)(=O)Nc2c(NC)c3ccccc3oc2=O)cc1`, the inhibition (viability loss, TRAIL sensitization) was 1.26% (inactive).

Consider `COc1ccc(CCN2CNc3c(c(=O)n(C)c(=O)n3C)C2)cc1OC`, for which the inhibition (viability loss, TRAIL sensitization) was 7.29% (inactive).

With `O=C(CN1C(=O)NC(Cc2ccccc2)(Cc2ccccc2)C1=O)NCC1CCCCC1`, the inhibition (viability loss, TRAIL sensitization) is -33.8% (inactive).

For the molecule `C=CCN(c1ccc(C(=O)Nc2cc(C)cc(C)c2)cc1)S(C)(=O)=O`, the inhibition (viability loss, TRAIL sensitization) is -8.04% (inactive).

Turning to `COc1cccc(-n2c(=O)c3c(C)c(C(=O)N(C)C)sc3n(CC(=O)NCCc3ccc(OC)c(OC)c3)c2=O)c1`, the inhibition (viability loss, TRAIL sensitization) was -6.94% (inactive).

With `CCCCN1Cc2c(nc3cc(-c4ccccc4)[nH]n3c2=O)C1=O`, the inhibition (viability loss, TRAIL sensitization) is -2.49% (inactive).

For `Cc1ccc(-c2nc3ccc(Br)cn3c2Cc2ccccc2C(F)(F)F)cc1`, the inhibition (viability loss, TRAIL sensitization) was 12.7% (inactive).

For the molecule `Oc1cccc2cc(-c3ccncc3)cnc12`, the inhibition (viability loss, TRAIL sensitization) is 47.7% (inactive).

In the case of `CCOC(=O)N1CCN(C(=O)C2CCN(S(C)(=O)=O)CC2)CC1`, the inhibition (viability loss, TRAIL sensitization) is 9.65% (inactive).

Turning to `O=C(CSc1c2c(nc3ccc(Cl)cc13)CCCC2)NCc1ccco1`, the inhibition (viability loss, TRAIL sensitization) was 7.83% (inactive).

Consider `CC1CC(C)CN(CC(=O)N2c3ccccc3CCc3ccccc32)C1` (stereo not drawn), for which the inhibition (viability loss, TRAIL sensitization) was -22.2% (inactive).

Take `CC(C)CCN1CCN(Cc2cn[nH]c2C2CCCCC2)CC1CCO` (stereo not drawn): the inhibition (viability loss, TRAIL sensitization) is 5.07% (inactive).

On to `O=C(OC12CC3CC(CC(C3)C1)C2)c1ccc(NCc2cc(O)ccc2O)cc1`, for which the inhibition (viability loss, TRAIL sensitization) is 86.4% (active).

Consider `Cc1csc(NC(=O)CSc2ccc(-c3ccc(F)cc3)nn2)n1`, for which the inhibition (viability loss, TRAIL sensitization) is -13.9% (inactive).

With `Cc1ccccc1CN1C(=O)CSCC1(C)C(=O)Nc1c(C)cccc1C` (stereo not drawn), the inhibition (viability loss, TRAIL sensitization) is -13% (inactive).

For the molecule `O=C(/C=C/c1ccc(Cl)cc1)NCCCn1ccnc1`, the inhibition (viability loss, TRAIL sensitization) is -4.39% (inactive).

Take `CNC(=O)n1ccc(C(=O)N2CCCCC2)n1`: the inhibition (viability loss, TRAIL sensitization) is -8.01% (inactive).

For the molecule `COC(=O)c1ccccc1N=Nc1c(C)[nH][nH]c1=O`, the inhibition (viability loss, TRAIL sensitization) is -4% (inactive).

Consider `CC(C)COc1ccc(C(=O)OCC(=O)NCCC2=CCCCC2)cc1`, for which the inhibition (viability loss, TRAIL sensitization) is -6.49% (inactive).

With `O=C(Nc1nc2ccc([N+](=O)[O-])cc2s1)c1ccncc1`, the inhibition (viability loss, TRAIL sensitization) is 53.2% (active).

Regarding `CCOc1ccc2nc(N3CCCN(C(=O)Nc4ccccc4C)CC3)c(C#N)cc2c1`, the inhibition (viability loss, TRAIL sensitization) is 4.35% (inactive).

Turning to `CNC(=O)/C(=C\C=C\c1ccccc1)NC(=O)c1ccc([N+](=O)[O-])cc1`, the inhibition (viability loss, TRAIL sensitization) is -5.87% (inactive).

`CCCCCc1c(-c2ccc(OC)c(OC)c2)ncn1CCc1ccccc1OC`: the inhibition (viability loss, TRAIL sensitization) is 51.2% (active).

Take `COc1cc2c(cc1OC)C(C)N(S(=O)(=O)c1cnc(Cl)c(Cl)c1)CC2` (stereo not drawn): the inhibition (viability loss, TRAIL sensitization) is 75.2% (active).

For the molecule `CC(=O)Nc1ccc(C(=O)NNC(=O)CCCCC(=O)NNC(=O)c2ccc(NC(C)=O)cc2)cc1`, the inhibition (viability loss, TRAIL sensitization) was -1.99% (inactive).

For the molecule `COc1ccc(C(N)c2csc(NC(=O)Nc3cccc(C(F)(F)F)c3)n2)cc1` (stereo not drawn), the inhibition (viability loss, TRAIL sensitization) is 25.4% (inactive).

Regarding `O=C1C[C@@H]2c3c(cccc3CN1Cc1ccccc1)C[C@@H](O)[C@H]2O`, the inhibition (viability loss, TRAIL sensitization) is -11.3% (inactive).

With `C/C(=N\NC(=O)c1ccc(C)cc1)C1C(=O)c2ccccc2C1=O`, the inhibition (viability loss, TRAIL sensitization) was 8.6% (inactive).

For `O=C(COC(=O)c1c(Cl)cccc1Cl)Nc1cccc(S(=O)(=O)NC2=NCCCCC2)c1`, the inhibition (viability loss, TRAIL sensitization) was -2% (inactive).

On to `CC(C)C(NC(=O)C1CCC(C(C)(C)C)CC1)C(=O)NCCCN1CCCCC1` (stereo not drawn), for which the inhibition (viability loss, TRAIL sensitization) is 8.66% (inactive).

Turning to `COc1cc(-c2nc(S(=O)(=O)c3ccc(Cl)cc3)c(N(C)C)o2)cc(OC)c1OC`, the inhibition (viability loss, TRAIL sensitization) is -2.14% (inactive).

With `CCSCc1nc(N)nc(NCCc2ccccc2)n1`, the inhibition (viability loss, TRAIL sensitization) is -10.6% (inactive).

On to `CCN(C(=O)COc1cccnc1[N+](=O)[O-])C1CCS(=O)(=O)C1` (stereo not drawn), for which the inhibition (viability loss, TRAIL sensitization) is -20.2% (inactive).

In the case of `COc1ccc(CN2C[C@H]3CON(C)[C@H]3C[C@H]2c2ccc(-c3cccc(F)c3)cc2)cc1`, the inhibition (viability loss, TRAIL sensitization) is 17% (inactive).

With `Cc1cccc(NS(=O)(=O)c2cccc(C(=O)NNC(=O)c3ccccc3O)c2)c1`, the inhibition (viability loss, TRAIL sensitization) is 24.7% (inactive).

For the molecule `CCCCC(=O)Nc1ccc2c(c1)C(=O)NC2=O`, the inhibition (viability loss, TRAIL sensitization) is 8.86% (inactive).

As for `O=c1oc2ccccc2cc1-c1cn(-c2ccccc2)c(=S)[nH]1`, the inhibition (viability loss, TRAIL sensitization) is 82.7% (active).

As to `COc1cc(NC(=O)c2cncc(-c3ccc(C#N)cc3)c2)cc(C(=O)Nc2cccc(C(F)(F)F)c2)c1`, the inhibition (viability loss, TRAIL sensitization) is 33.4% (inactive) and 56.8% (active).

Regarding `CCCCC(=O)Nc1cc(C)c2c(=O)oc3ccccc3c2n1`, the inhibition (viability loss, TRAIL sensitization) was 58.6% (active).

Regarding `CCCCOC(=O)CNc1nnc(SCC(=O)OCC)[nH]c1=O`, the inhibition (viability loss, TRAIL sensitization) is 6.83% (inactive).

For the molecule `O=C(NNc1c2ccccc2nc2ccccc12)c1cc2ccccc2cc1O`, the inhibition (viability loss, TRAIL sensitization) is 11.6% (inactive).

Consider `CCC(=O)Nc1nnc(S(=O)(=O)N2CCCc3ccccc32)s1`, for which the inhibition (viability loss, TRAIL sensitization) was 18.7% (inactive).

Consider `CCOc1cc(/C=C(/C#N)c2ccc(Cl)cc2)cc(Cl)c1OCC(=O)O`, for which the inhibition (viability loss, TRAIL sensitization) is 11.5% (inactive).

Regarding `CSc1nnc(NC(=O)c2nc(S(=O)(=O)Cc3ccc(C)cc3)ncc2Cl)s1`, the inhibition (viability loss, TRAIL sensitization) is 66.5% (active).
